Several values for one entry are separate records, joined by “and”; a condition that tells them apart may be missing. Equal entries are not always repeated. Inconclusive results are not listed. The source holds several records for some structures; these can differ, active in one and inactive in another. Activity calls are given as the source filed them. Unless noted, calls follow the shape of the dose curve; as a rule, active = well fitted curve in the direction sought with a large enough effect in the repeat runs; inconclusive = weak or mixed curves; inactive = no such curve, though single readings can be large; an effect the other way counts as inactive or inconclusive.

We go through seven molecules from PubChem BioAssay (Tox21).

Experiment [1] in a line: qHTS assay to identify small molecule agonists of the progesterone receptor (PR) signaling pathway - cell viability counter screen (AID 1346799; calls by dose curve; also: nearly all actives have a fitted effect of over 45% in size). In short, it runs like this: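 Luminescence from CellTiter-Glo, added after the beta-lactamase FRET read in the same wells, gave cytotoxicity in PR-UAS-bla HEK293T cells treated with compounds for 16 hr at 37C.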
A short description of experiment [2]: qHTS assay to identify small molecule antagonists of the TGF-beta/Smad signaling pathway - cell viability counter screen (AID 1346824). Also: nearly all actives have a fitted effect of over 50% in size. In short, it runs like this: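 SBE-bla HEK 293T cells, incubated overnight, then compound plus 0.25 ng/mL TGF-beta1 (stock added) for 5 hr at 37 C. Viability was read in the same wells by CellTiter-Glo luminescence after 30 min at room temperature.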

The nature of experiment [3]: qHTS assay to identify small molecule agonists of the TGF-beta/Smad signaling pathway - cell viability counter screen (AID 1346829). Also: top concentration of the series differs between compounds; nearly all actives have a fitted effect of over 45% in size. In a few lines: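 SBE-bla HEK 293T cells plated overnight, compound exposure 5 hr at 37 C. Viability read in the same wells by CellTiter-Glo luminescence after 30 min at room temperature, following the beta-lactamase read.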
Experiment [4] has as its target Thyrotropin-releasing hormone receptor (Homo sapiens) (UniProt P34981). Briefly: qHTS assay to identify small molecule antagonists of the thyrotropin-releasing hormone receptor (TRHR) signaling pathway (AID 1346877; active = well fitted inhibition curve with a large enough effect in the repeat runs, not every such curve was filed as active; also: series mostly up to about 51 µM). In a few lines:
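Overnight-plated (18 h, 37 °C) HEK293 cells expressing TRHR were dye-loaded 2 h, treated with compound, then stimulated with TRH at 1 nM final. Fluorescence intensity was captured every second for 3 min.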

Experiment [5] has the same target. Briefly: qHTS assay to identify small molecule agonists of the thyrotropin-releasing hormone receptor (TRHR) signaling pathway (AID 1346891; calls by dose curve; also: series mostly up to about 58 µM). In short, it runs like this: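 Intracellular calcium rise, read as fluorescence every second for 3 min, served as the agonist signal in dye-loaded HEK293 cells expressing TRHR; each compound ran at 15 concentrations in triplicate.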

Experiment [6] can be described thus: Human pregnane X receptor (PXR) small molecule agonists, qHTS cell viability counter screen (AID 1346977). Also: nearly all actives have a fitted effect of over 50% in size. Also: potency is read from the fitted curve at half-maximal effect. In a few lines:
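PXR-Luc HepG2, 2,000 cells/well, 5% charcoal-stripped FBS; 5hr settle; cpd 24hr, 37C/5% CO2; CellTiter-Fluor at 23hr, read 1hr later (fluorescence).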

Experiment [7] is described as follows: Caspase-3/7 induction in CHO-K1 cells by small molecules, qHTS assay (AID 1346980). Also: nearly all actives have a fitted effect of over 15% in size. In short, it runs like this: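 Wild-type CHO-K1 cells exposed to compounds for 17hr at 37 C, 5% CO2. Caspase-3/7 activity then measured by Caspase-Glo 3/7 luminescence after 30min at room temperature.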
Experiment [8] in a line: Caspase-3/7 induction in HepG2 cells by small molecules, qHTS cell viability counter screen (AID 1346981). Also: nearly all actives have a fitted effect of over 30% in size. Also: potency is read from the fitted curve at half-maximal effect. In a few lines: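 Treatment of HepG2 cells with DMSO-delivered compounds ran 16 hr at 37 C following a 5-hr pre-incubation of 2,000 cells/well. CellTiter-Fluor fluorescence, read after 1 hr, served as the viability measure in a qHTS format.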
The target of experiment [9] is Nuclear receptor subfamily 1 group I member 2 (Homo sapiens) (UniProt O75469). Briefly: Human pregnane X receptor (PXR) small molecule agonists, qHTS assay (AID 1346982). Also: nearly all actives have a fitted effect of over 35% in size. Also: potency is read from the fitted curve at half-maximal effect. In short, it runs like this: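 Stable HepG2 line reporting PXR-mediated CYP3A4 expression via luciferase. Treatment: 24 hr with compounds in DMSO at 37 C. Detection: ONE-Glo luminescence.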
Chain of Nuclear receptor subfamily 1 group I member 2 (Homo sapiens) (O75469 whole entry, looked up): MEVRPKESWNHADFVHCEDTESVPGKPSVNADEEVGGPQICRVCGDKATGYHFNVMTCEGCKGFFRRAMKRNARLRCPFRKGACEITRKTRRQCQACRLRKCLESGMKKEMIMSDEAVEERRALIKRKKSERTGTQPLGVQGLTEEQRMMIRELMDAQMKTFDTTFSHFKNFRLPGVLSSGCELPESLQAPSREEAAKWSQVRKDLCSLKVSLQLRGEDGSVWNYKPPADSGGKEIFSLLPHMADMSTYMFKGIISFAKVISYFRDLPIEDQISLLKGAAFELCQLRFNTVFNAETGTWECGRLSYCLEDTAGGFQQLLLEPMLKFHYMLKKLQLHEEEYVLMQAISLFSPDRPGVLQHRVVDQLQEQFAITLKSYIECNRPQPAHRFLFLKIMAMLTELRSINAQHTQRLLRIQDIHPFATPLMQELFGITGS
The target in experiment [10] is Nuclear receptor subfamily 1 group I member 2 (Rattus norvegicus) (UniProt Q9R1A7). Briefly: Rat pregnane X receptor (rPXR) activation by small molecules, qHTS assay (AID 1346983). Also: nearly all actives have a fitted effect of over 20% in size. The conditions noted are these: rPXR luciferase reporter cells, One-Glo luminescence, 24 h; max activation: stronger effect = higher value. In short, it runs like this:
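Cell-based rPXR activation assay: rPXR cells, 2,000 per well, rested 5hr at 37 C, then exposed to compounds in DMSO for 24 hr at 37 C. Luciferase activity read by One-Glo luminescence after 30 min at room temperature.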

Experiment [11] deals with Nuclear receptor subfamily 1 group I member 2 (Homo sapiens) (UniProt O75469). Description: Human pregnane X receptor (PXR) activation by small molecules, qHTS assay (AID 1346985). Also: nearly all actives have a fitted effect of over 40% in size. In a few lines:
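DPX-2 cells (HepG2 co-transfected with a PXR response element and a CYP3A4-promoter luciferase construct) were seeded at 2,000 per well, rested 5 hr at 37C, then exposed to DMSO-dissolved compounds for 24 hr. Activation was read as luciferase luminescence.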

In experiment [12] the target is Cytochrome P450 2C19 (Homo sapiens) (UniProt P33261). Briefly: Cytochrome P450 Family 2 Subfamily C Member 19 (CYP2C19) small molecule antagonists: luciferase reporter qHTS assay (AID 1671197). Also: nearly all actives have a fitted effect of over 65% in size. Also: potency is read from the fitted curve at half-maximal effect. In a few lines: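 P450-Glo CYP2C19 system: enzyme-substrate mix with compound 10 min at room temperature, then NADPH regeneration solution, 1 h at 37C. Proluciferin-to-luciferin conversion detected by luminescence after 20 min with detection reagent; ketoconazole as positive control.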
Chain of Cytochrome P450 2C19 (Homo sapiens) (P33261 whole entry, looked up): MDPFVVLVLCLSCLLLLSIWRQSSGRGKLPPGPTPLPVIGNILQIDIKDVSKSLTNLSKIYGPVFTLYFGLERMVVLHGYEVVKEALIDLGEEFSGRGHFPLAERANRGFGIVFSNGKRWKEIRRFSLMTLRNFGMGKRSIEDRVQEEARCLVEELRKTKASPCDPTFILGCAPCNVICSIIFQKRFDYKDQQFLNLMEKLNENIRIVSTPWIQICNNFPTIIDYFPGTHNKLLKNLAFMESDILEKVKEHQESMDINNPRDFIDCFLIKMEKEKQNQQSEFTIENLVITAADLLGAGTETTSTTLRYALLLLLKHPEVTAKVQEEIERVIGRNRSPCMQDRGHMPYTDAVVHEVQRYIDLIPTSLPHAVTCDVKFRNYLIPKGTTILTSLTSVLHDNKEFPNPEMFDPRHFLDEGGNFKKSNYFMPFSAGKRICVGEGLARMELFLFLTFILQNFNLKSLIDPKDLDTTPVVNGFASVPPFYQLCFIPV

Experiment [13] has as its target Cytochrome P450 2C9 (Homo sapiens) (UniProt P11712). Description: Cytochrome P450 Family 2 Subfamily C Member 9 (CYP2C9) small molecule antagonists: luciferase reporter qHTS assay (AID 1671198). Also: nearly all actives have a fitted effect of over 50% in size. Also: potency is read from the fitted curve at half-maximal effect. In short, it runs like this:
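P450-Glo proluciferin substrate with CYP2C9 enzyme; 10 min RT preincubation, then NADPH regeneration 1 h at 37C; luciferin detection reagent 20 min RT, luminescence in relative luminescence units.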

Experiment [14] concerns the target Voltage-gated inwardly rectifying potassium channel KCNH2 (Homo sapiens) (UniProt Q12809). Description: Human Ether-a-go-go-Related Gene (hERG) channel small molecule antagonists: fluorescence cell-based qHTS assay (AID 1671200).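 Also: hERG-expressing U2OS cells given a thallium stimulus after FluxOR II dye loading; series mostly up to about 77 µM; nearly all actives have a fitted effect of over 50% in size.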 In a few lines: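 Channel function was assessed by thallium flux. Cells seeded the previous day and kept at 37 C took up FluxOR II dye over 1 h in the dark at room temperature, then sat another 10 min before stimulation.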

Experiment [15] addresses Cytochrome P450 3A4 (Homo sapiens) (UniProt P08684). Briefly: Cytochrome P450 Family 3 Subfamily A Member 4 (CYP3A4) small molecule antagonists: luciferase reporter qHTS assay (AID 1671201). Also: nearly all actives have a fitted effect of over 50% in size. Also: potency is read from the fitted curve at half-maximal effect. In short, it runs like this: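 Compounds in DMSO were pin-transferred onto CYP3A4 enzyme-substrate mix and held 10 min at room temperature. NADPH regenerating solution started the reaction for 1 h; luciferin detection reagent stopped it, and luminescence was read after 20 min.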

A short description of experiment [16]: Caspase-3/7 induction in HepG2 cells by small molecules, qHTS assay (AID 1346978). Also: nearly all actives have a fitted effect of over 15% in size. In short, it runs like this: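 Wild-type HepG2 cells, 2,000/well, settled 5 hr at 37 C and 5% CO2, then compound-treated for 17 hr; caspase-3/7 activity read by luminescent Caspase-Glo 3/7 after 30 min at room temperature.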
Experiment [17] deals with Cytochrome P450 1A2 (Homo sapiens) (UniProt P05177). Description: Cytochrome P450 Family 1 Subfamily A Member 2 (CYP1A2) small molecule antagonists: luciferase reporter qHTS assay (AID 1671199). Also: nearly all actives have a fitted effect of over 50% in size. Also: potency is read from the fitted curve at half-maximal effect. In short, it runs like this: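 Read-out is luminescence from luciferin detection reagent (20 min) proportional to CYP1A2 activity; compounds in DMSO preincubated 10 min with enzyme and proluciferin substrate, then NADPH regeneration solution, 1 h, room temperature.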
Chain of Cytochrome P450 1A2 (Homo sapiens) (P05177 whole entry, looked up): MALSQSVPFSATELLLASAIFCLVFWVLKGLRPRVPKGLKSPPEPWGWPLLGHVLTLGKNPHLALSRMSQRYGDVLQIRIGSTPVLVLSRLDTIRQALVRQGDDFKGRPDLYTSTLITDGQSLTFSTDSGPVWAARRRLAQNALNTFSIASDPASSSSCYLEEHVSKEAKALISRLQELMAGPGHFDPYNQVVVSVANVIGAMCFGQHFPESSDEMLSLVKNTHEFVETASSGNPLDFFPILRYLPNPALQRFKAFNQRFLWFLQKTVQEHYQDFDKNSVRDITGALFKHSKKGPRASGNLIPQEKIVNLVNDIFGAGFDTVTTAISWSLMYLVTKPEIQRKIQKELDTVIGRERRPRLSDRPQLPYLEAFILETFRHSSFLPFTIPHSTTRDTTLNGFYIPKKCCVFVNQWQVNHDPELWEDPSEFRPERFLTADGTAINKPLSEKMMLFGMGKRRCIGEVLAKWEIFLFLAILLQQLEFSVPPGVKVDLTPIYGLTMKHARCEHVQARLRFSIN

Experiment [18] addresses Cytochrome P450 2D6 (Homo sapiens) (UniProt P10635). Description: Cytochrome P450 Family 2 Subfamily D Member 6 (CYP2D6) small molecule antagonists: luciferase reporter qHTS assay (AID 1671196). In a few lines:
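Chemicals tested for interference with CYP2D6 activity; proluciferin substrate, NADPH regeneration, 1 h at room temperature, luminescent detection.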

The nature of experiment [19]: Caspase-3/7 induction in CHO-K1 cells by small molecules, qHTS cell viability counter screen (AID 1346979). Also: nearly all actives have a fitted effect of over 35% in size. In a few lines:
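Cells (CHO-K1, wild type) are plated at 1,500 per well and incubated 5hr. Test compounds in DMSO are then pinned in, followed by 16hr at 37C and 5% CO2. Viability is read by CellTiter-Fluor fluorescence after 1hr.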

A short description of experiment [20]: qHTS assay to identify small molecule agonists of the TGF-beta/Smad signaling pathway (AID 1346859; active = well fitted activation curve with a large enough effect in the signal ratio in the repeat runs, not every such curve was filed as active; the % refers to the signal ratio; also: series mostly up to about 77 µM). In short, it runs like this:
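SBE-bla HEK 293T, 4,000 cells/well, plated o/n; cpd in DMSO, 5 hr, 37 C/5% CO2; B/G FRET substrate 2 hr RT; ex 405, em 460/530 nm.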
% is scaled to controls: 0 for no effect and ±100 for the full control effect.

Chain of Cytochrome P450 2C9 (Homo sapiens) (P11712 whole entry, looked up): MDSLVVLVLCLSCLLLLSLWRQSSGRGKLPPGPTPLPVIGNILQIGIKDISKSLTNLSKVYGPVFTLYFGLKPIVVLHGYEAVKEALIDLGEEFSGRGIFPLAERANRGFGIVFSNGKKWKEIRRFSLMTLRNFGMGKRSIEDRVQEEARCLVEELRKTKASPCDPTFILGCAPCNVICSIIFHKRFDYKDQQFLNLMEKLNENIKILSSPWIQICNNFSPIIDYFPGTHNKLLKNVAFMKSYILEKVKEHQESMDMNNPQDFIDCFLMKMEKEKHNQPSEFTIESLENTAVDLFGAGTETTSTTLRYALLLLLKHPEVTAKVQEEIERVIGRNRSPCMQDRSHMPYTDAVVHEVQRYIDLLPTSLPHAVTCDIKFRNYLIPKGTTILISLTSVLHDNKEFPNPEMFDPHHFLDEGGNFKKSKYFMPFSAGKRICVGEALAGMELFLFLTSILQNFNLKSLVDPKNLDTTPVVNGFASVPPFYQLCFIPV
Chain of Cytochrome P450 3A4 (Homo sapiens) (P08684 whole entry, looked up): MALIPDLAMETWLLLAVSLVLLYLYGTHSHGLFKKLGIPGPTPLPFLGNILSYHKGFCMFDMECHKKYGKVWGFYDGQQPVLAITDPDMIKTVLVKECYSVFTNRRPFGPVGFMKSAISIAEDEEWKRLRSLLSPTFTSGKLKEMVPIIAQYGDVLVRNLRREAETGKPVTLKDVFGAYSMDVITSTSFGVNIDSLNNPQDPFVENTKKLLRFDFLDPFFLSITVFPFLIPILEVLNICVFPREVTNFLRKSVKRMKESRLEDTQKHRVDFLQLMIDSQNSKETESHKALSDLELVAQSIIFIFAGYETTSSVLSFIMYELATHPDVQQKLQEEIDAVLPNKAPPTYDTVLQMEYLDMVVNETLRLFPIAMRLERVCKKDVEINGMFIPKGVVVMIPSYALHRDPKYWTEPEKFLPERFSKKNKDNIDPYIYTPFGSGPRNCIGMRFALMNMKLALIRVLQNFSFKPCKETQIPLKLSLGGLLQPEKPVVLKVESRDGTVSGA
Chain of Voltage-gated inwardly rectifying potassium channel KCNH2 (Homo sapiens) (Q12809 whole entry, looked up): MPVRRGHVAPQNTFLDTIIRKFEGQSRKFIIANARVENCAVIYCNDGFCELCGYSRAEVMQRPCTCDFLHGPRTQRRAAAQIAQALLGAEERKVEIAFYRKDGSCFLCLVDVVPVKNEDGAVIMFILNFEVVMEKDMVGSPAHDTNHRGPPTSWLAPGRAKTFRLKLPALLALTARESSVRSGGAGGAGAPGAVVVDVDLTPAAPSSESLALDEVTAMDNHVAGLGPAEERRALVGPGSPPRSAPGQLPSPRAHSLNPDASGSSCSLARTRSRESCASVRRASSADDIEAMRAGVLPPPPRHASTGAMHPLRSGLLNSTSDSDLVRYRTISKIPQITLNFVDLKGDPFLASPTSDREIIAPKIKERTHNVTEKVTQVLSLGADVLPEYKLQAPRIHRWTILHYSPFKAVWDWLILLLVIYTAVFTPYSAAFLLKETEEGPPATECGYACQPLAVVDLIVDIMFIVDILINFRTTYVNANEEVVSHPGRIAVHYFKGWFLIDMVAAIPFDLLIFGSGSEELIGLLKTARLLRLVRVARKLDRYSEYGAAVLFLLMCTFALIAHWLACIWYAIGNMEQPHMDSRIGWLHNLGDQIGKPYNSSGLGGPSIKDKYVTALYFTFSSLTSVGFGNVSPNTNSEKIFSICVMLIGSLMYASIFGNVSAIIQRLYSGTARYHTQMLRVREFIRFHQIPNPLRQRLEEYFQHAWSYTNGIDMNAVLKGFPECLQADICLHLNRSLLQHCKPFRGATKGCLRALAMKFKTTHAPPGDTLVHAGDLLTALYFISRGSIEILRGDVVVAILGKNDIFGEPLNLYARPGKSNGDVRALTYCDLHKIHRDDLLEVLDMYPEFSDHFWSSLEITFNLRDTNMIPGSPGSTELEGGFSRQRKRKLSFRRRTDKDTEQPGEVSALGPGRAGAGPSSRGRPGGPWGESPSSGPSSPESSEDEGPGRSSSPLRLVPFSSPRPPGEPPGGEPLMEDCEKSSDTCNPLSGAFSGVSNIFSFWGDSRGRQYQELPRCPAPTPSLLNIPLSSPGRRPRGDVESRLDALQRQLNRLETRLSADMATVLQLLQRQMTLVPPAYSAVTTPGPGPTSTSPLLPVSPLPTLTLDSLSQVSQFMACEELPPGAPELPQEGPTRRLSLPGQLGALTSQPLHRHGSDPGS
Chain of Thyrotropin-releasing hormone receptor (Homo sapiens) (P34981 whole entry, looked up): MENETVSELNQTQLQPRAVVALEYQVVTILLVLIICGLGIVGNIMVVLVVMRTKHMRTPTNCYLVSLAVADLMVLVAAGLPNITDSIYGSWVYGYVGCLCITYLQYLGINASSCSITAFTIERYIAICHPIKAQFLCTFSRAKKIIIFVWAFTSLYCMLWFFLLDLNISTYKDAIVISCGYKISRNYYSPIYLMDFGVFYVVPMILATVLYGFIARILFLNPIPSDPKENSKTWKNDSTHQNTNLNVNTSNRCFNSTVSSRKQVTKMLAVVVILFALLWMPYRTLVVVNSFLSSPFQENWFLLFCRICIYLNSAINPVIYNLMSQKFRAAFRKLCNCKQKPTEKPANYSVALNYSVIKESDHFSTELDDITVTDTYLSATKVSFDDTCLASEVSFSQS
Chain of Nuclear receptor subfamily 1 group I member 2 (Rattus norvegicus) (Q9R1A7 whole entry, looked up): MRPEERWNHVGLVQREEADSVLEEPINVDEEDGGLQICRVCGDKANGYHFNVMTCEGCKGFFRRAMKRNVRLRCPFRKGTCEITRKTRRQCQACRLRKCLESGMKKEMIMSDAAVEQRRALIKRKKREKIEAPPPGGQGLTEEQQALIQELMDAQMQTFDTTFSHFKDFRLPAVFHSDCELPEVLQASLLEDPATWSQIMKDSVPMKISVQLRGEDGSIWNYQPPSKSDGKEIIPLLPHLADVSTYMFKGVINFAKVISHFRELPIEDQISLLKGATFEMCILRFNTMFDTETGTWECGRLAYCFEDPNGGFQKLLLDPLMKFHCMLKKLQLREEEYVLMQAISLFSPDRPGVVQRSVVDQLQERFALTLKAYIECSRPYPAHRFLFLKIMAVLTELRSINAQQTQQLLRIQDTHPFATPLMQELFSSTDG
Chain of Cytochrome P450 2D6 (Homo sapiens) (P10635 whole entry, looked up): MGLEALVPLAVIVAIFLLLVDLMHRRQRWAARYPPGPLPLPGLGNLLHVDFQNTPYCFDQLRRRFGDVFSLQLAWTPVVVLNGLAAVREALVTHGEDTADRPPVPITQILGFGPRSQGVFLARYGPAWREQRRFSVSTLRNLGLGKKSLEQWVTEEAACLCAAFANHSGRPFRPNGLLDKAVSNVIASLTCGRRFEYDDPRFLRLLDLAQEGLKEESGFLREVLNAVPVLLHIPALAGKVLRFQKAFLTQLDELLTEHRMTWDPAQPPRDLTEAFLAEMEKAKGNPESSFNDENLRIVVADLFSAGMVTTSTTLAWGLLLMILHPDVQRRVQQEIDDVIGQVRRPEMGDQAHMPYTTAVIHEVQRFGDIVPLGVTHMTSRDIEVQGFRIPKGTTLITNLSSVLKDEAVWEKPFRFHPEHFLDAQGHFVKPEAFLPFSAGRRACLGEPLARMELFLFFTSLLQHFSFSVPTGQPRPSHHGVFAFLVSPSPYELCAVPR

Take `C#CCN(C)Cc1ccccc1`: the Potency result in [1], in [2], in experiment [3], in experiment [4], in [6] and in [8] was “inactive” each time. Also, the Potency result in experiment [9], in [11], in experiment [12], in [13] and in experiment [15] was “inactive” in each case. The outcome in experiment [5], in [7] and in experiment [14] was inactive. The max activation in experiment [10] was -0.422% (inactive).

Consider `C=C(C)C(=O)OCCOCCOCCOC(=O)C(=C)C`, for which the Potency entry in experiment [1], in experiment [2], in [3], in [4], in experiment [6] and in experiment [16] was “inactive” in each case. The Potency entry in [8], in experiment [9] and in [15] was “inactive” in each case. Moreover, the molecule was called inactive in [5], in experiment [7] and in [14]. For the same molecule, the Potency in experiment [12] is 22.5 µM (active) and 31.7 µM (active); in experiment [13], 40 µM (active); in experiment [17] it was 40 µM (active) and 28.3 µM (active).

Turning to `O=C(CC(C(=O)OC1CCCCC1)S(=O)(=O)O)OC1CCCCC1` (stereo not given), the Potency result in [1], in experiment [2], in experiment [3], in experiment [6], in experiment [16] and in experiment [8] was “inactive” throughout. For the same molecule, the Potency result in experiment [18], in experiment [12], in [17] and in experiment [15] was “inactive” each time. Also, the call in [7] and in experiment [14] was inactive. The Potency in experiment [9] is 26.9 µM (active); in experiment [13] it was 40.1 µM (active) and 35.1 µM (active).

As for `CCCCCCCCCCCCS`, the Potency entry in [1], in experiment [2], in experiment [3], in experiment [4], in experiment [6] and in experiment [19] was “inactive” each time. Also, the Potency result in experiment [8], in [9], in [12], in [13] and in experiment [17] was “inactive” in each case. Moreover, the call in [5], in experiment [7] and in experiment [14] was inactive.

On to `c1ccc2c(c1)ccc1ccccc12`, for which the Potency result in experiment [1], in experiment [2], in [3], in [4], in experiment [6] and in experiment [8] was “inactive” each time. Further, the Potency entry in experiment [9] was “inactive”. Also, the molecule was classed as inactive in experiment [5], in [7] and in experiment [14]. Besides, the Potency in experiment [12] is 77.5 µM (active) and 39.9 µM (active); in experiment [17] it was 6.16 µM (active) and 3.99 µM (active).

Consider `O=P(OC(CCl)CCl)(OC(CCl)CCl)OC(CCl)CCl`, for which the Potency entry in [2], in [3] and in experiment [16] was “inactive” throughout. Further, the outcome in experiment [20], in experiment [7] and in experiment [14] was inactive. Also, the Potency is 39.8 µM (active) and inactive in experiment [6]; 30.5 µM (active) in experiment [8]; 34.2 µM (active) and 6.11 µM (active) in experiment [9]; 7.06 µM (active) and 35.6 µM (active) in experiment [12]; 35.4 µM (active) and 35.6 µM (active) in [13]; 35.4 µM (active) and 31.7 µM (active) in [17]. In addition, in experiment [15], the Potency was 706 nM (active) and 2.83 µM (active).

On to `OC[C@H]1O[C@@](CO)(O[C@H]2O[C@H](CO)[C@@H](O)[C@H](O)[C@H]2O)[C@@H](O)[C@@H]1O`, for which the Potency result in experiment [1], in experiment [2], in experiment [3], in experiment [4], in experiment [6] and in [19] was “inactive” each time. In addition, the Potency result in experiment [8], in experiment [11], in experiment [12], in experiment [13], in [17] and in experiment [15] was “inactive” in each case. In addition, the call in experiment [5], in experiment [7] and in experiment [14] was inactive. For the same molecule, the Potency result in experiment [9] was “inactive and 27.3 µM (active)”. The max activation in [10] was 0.408% (inactive).
